# Shown are actives, neighbours in structure and some others; about 28% of the full set was active somewhere.
# CYP2C19 act – cytochrome P450 2C19 (human) activation; P33261; recombinant CYP2C19, luciferin-H EGE luminescence; hits give high values; 0 = fully inhibited enzyme, 1 = untreated enzyme; activation factor at 5 µM; 96,000 tested, under 10 active;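 active = activation factor of at least 2 at 5 µM in the primary screen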;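 also: 0 = wells with 2.5 mM tranylcypromine and 1 = vehicle-only wells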
# CYP2C9 act – CYP2C9 (human) activation. recombinant CYP2C9, luciferin-H conversion, luminescence; hits give high values; factor 1 = untreated enzyme, 0 = blocked. P11712. 96,000 compounds, 1.4% hits. activation factor at 5 µM. AID 1024;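 active = activation factor of 2 or more for CYP2C9 at a 5 µM dose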;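 also: 0 = sulfaphenazole-blocked wells and 1 = vehicle-only wells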
# Mac1 fbg inh – inhibitors of human CD11b/CD18 binding to fibrinogen | K562 CD11b/CD18 adhesion to fibrinogen, ATPlite luminescence; Mn2+ added to activate the integrin | inhibition, % at 10 µM | 93,000 compounds, 0.54% hits;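 active = primary inhibition of 50% or more at 10 µM, then 40% or more on retest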
# CYP2C9 inhib – inhibitors of human CYP2C9; P11712; CYP2C9 Supersomes, luciferin-H conversion, luminescence; inhibition, % at 5 µM; 96,000 compounds, 20% hits;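 active = blocking of liver enzyme CYP2C9 beyond about 50% at 5 µM, limit read from the data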
# CD11b adhes enh – CD11b/CD18-fibrinogen binding enhancement; K562 CD11b/CD18 adhesion to fibrinogen, ATPlite luminescence; P05107+P11215; activation, % at 10 µM; AID 1499; 93,000 compounds, 0.07% hits;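 active = 10 µM primary screen giving 50% or more activity, confirmed by 40% or more on retest at that dose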
# CYP2C19 inhib – human CYP2C19 inhibition; P33261; CYP2C19 Supersomes, luciferin-H EGE luminescence, 30 min; inhibition, % at 5 µM; 96,000 compounds, 21% hits; AID 778;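 active = CYP2C19 inhibition above a set limit at 5 µM in the primary screen, cut at about 50% in these data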;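 also: plate controls were negative control wells for no effect and 2.5 mM tranylcypromine positive control for full effect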
# * marks the source's active call; other numbers are inactive results; nt = not tested or not shown.
SMILES,CYP2C19 act,CYP2C9 act,Mac1 fbg inh,CYP2C9 inhib,CD11b adhes enh,CYP2C19 inhib
Cc1cccc2sc(NC(=O)CN(C)S(=O)(=O)c3cccs3)nc12,0.1,0.4,1.8,58.9*,-3.2,94.2*
O=C(NCc1ccc2c(c1)OCO2)C1CCCN1C(=O)Nc1ccccc1 (stereo unspecified),0.7,1.3,-0.1,-31.9,-1.6,28.3
Cn1c(=O)cc(SCC(=O)Nc2ccc3c(c2)OCO3)c2ccccc21,0.9,1.7,1.5,-67.9,-3.2,9.5
O=C(Nc1ccc2nc(-c3cccs3)[nH]c2c1)c1cccs1,0.4,0.2,38.2,80.9*,-2.5,57.1*
Cc1ccc(C2c3c(oc4ccccc4c3=O)C(=O)N2c2nnc(C(C)C)s2)o1 (stereo unspecified),1.1,0.9,-0.5,13.1,6.2,-5.1
CCCS(=O)(=O)N1CCC(C(=O)NCc2ccco2)CC1,1,0.9,-8.7,7.4,-0.8,2.3
Cc1cccc(CSc2cccc3cccnc23)c1,0.5,1.4,nt,-38.9,nt,45.9
CCCS(=O)(=O)n1nc(-c2ccc(C)cc2)cc1N,0.1,0.3,0.9,66.7*,1.4,91.4*
CCOc1ccc(C(C)=O)cc1CN1C(=O)NC2(CCCCC2C)C1=O (stereo unspecified),0.7,0.8,-1.3,15.4,-1.6,33.7
O=S(Cc1ccc(Br)cc1)Cc1nnc(SCc2ccc(Cl)cc2)n1-c1ccccc1 (stereo unspecified),0.6,0.5,nt,52.2*,nt,37.2
COCCn1c(SCc2nc3sc(C(=O)OC)c(C)c3c(=O)[nH]2)nc2ccccc21,0.3,0.1,1.9,91.4*,2.5,73.9*
COc1cc(NC(=O)c2ccco2)ccc1NC(=O)C(C)C,1.1,1,-7.0,-1.5,-0.4,-12.7
CCOC(=O)CCn1nc(-c2ccccc2)cc1N,0.3,0.9,-14.5,9.8,1.3,65.8*
CC(C)Cc1nnc(NC(=O)CSc2ccccn2)s1,0.4,0.7,-31.2,31.2,-0.5,56.5*
CCC(OC(=O)c1nsc(Cl)c1Cl)C(=O)NCc1ccco1 (stereo unspecified),0.4,0.4,5.3,57.2*,2.1,59.3*
O=C(NCCc1c[nH]c2ccccc12)c1ccc(-n2cnnn2)cc1,0.5,3.1*,nt,-211.4,nt,52.6*
O=C1CCCc2ccccc2N1Cc1ccc(Cl)cc1Cl,0.1,0.1,1.0,87.1*,-2.2,94.3*
CCCCn1c(SCC(=O)N2CCCc3ccccc32)nc2c1c(=O)n(C)c(=O)n2C,0.8,0.4,9.4,62.9*,4.8,17.5
Cc1ccc(CCSc2ccc(C(C)C)cc2)cn1,nt,nt,72.0,nt,-4.0,nt
CCOC(=O)c1oc2ccccc2c1NC(=O)c1ccc(S(=O)(=O)N(C)C)cc1,0.9,0.5,nt,47.5,nt,13.3
O=C(CSc1cccc(C(F)(F)F)c1)N1CCN(S(=O)(=O)c2ccccc2)CC1,0.4,0.9,-0.6,10.0,1.1,59.3*
CC1CN=C(c2cccn2Cc2ccc(F)cc2Cl)O1 (stereo unspecified),0.6,1,nt,2.4,nt,42.1
COc1ccc(Cl)cc1NC(=S)NCc1ccco1,0.3,2*,nt,-100.4,nt,71.1*
COc1ccc(OCc2nn3c(Cn4cnc5ccccc54)nnc3s2)cc1,0.8,0.7,14.5,25.4,-1.2,16.0
CC(C)(C)c1cc(CCC(=O)N2CCNCC2)c(C(C)(C)C)cc1O,0.9,0.3,2.1,74.4*,-5.6,5.9
COc1ccc(C2C=C(c3ccccc3)Nc3ncnn32)cc1 (stereo unspecified),0.9,1.1,30.8,-6.2,-0.2,14.1
O=C(NCc1ccccc1)N[C@@H](Cc1ccccc1)C(=O)O,0.8,1,nt,-4.0,nt,17.0

# High-throughput results deposited in PubChem by Sanford-Burnham Center for Chemical Genomics.
